These results are taken from PubChem BioAssay (NCATS).

The nature of experiment [1]: P-glycoprotein substrates identified in KB-8-5-11 adenocarcinoma cell line, qHTS therapeutic library screen (AID 1346987). Note: nearly all actives have a fitted effect of over 65% in size. Note: potency is the fitted concentration of half-maximal effect. In a few lines:
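Compounds are pinned in dose-response onto KB-8-5-11 cells (500 cells/well, colchicine-free medium) and left 72 h at 37 degree C. CellTiter-Glo luminescence then yields AC50 values.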

Experiment [2] can be described thus: Natriuretic polypeptide receptor (hNpr1) antagonism - Pilot counterscreen GloSensor control cell line (AID 1347045; calls by dose curve; note: series mostly up to about 38 µM; % is set by controls: 0 for no effect and ±100 for the full control effect). In a few lines:
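Control counterscreen: luciferase cGMP-biosensor HEK293 cells (no Npr1) received compound for 30 min at room temperature after GloSensor substrate loading. Luminescence was measured before and 20 min after soluble guanylyl cyclase activation by 50 uM nitroprusside.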
A general note: A counterscreen serves to expose hits that act by an unwanted route or on another target.

The target of experiment [3] is Atrial natriuretic peptide receptor 2 (Homo sapiens) (UniProt P20594). Kind of experiment: Natriuretic polypeptide receptor (hNpr2) antagonism - Pilot subtype selectivity assay (AID 1347050; calls by dose curve; note: potency is the fitted concentration of half-maximal effect). In a few lines: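 Antagonist mode: compounds (LOPAC1280, seven 1:5 dilutions) added 30 min before 1 nM hNppC stimulation of hNpr2-HEK293 cGMP-sensor cells; luminescence read before and 20 min after agonist at ambient temperature.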
Sequence of Atrial natriuretic peptide receptor 2 (Homo sapiens) (P20594 whole entry, looked up): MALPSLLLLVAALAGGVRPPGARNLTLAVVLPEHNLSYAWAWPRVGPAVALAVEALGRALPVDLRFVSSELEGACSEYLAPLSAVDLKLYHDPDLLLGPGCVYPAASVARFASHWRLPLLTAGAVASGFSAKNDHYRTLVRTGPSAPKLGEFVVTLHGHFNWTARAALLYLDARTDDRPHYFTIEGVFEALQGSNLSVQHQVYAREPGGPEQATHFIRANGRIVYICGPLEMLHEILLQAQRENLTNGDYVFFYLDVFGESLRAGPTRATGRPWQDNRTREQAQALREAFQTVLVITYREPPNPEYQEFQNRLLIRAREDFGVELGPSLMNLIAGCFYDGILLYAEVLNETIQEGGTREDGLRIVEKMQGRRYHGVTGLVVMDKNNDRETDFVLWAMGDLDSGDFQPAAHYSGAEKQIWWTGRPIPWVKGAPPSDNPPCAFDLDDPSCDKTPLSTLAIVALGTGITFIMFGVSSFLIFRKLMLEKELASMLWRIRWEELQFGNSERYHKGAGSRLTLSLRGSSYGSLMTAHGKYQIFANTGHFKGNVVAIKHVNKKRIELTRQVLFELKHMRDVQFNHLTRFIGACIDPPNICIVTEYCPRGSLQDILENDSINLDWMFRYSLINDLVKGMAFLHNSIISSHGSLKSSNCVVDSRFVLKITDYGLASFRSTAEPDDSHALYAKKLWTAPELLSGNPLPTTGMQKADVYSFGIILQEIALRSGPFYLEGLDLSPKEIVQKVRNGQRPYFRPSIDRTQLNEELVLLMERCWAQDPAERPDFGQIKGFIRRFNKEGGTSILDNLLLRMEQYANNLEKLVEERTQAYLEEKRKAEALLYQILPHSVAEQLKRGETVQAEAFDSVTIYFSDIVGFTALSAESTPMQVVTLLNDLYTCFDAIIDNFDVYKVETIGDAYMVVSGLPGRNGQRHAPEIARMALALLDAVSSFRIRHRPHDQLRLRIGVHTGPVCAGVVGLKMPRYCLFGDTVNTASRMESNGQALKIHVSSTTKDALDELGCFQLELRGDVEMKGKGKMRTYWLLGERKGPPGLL

A short description of experiment [4]: NS1 protein of Zika virus - qHTS assay to identify small molecule inhibitors in human HEK 293 cells (AID 1347053).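 Note: series mostly up to about 46 µM; plate controls were infected untreated cells for no effect and uninfected cells for full effect; nearly all actives have a fitted effect of over 55% in size.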 The essentials:
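Read-out is a two-antibody TR-FRET for ZIKV NS1, normalized between uninfected cells and infected cells. Compound added 1 h before MR766 infection at MOI 0.5; human HEK 293 cells incubated 24 h, 37 C.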
A general note: In qHTS, concentration-response curves come from the screen itself.

Experiment [5] deals with Parathyroid hormone/parathyroid hormone-related peptide receptor (Homo sapiens) (UniProt Q03431). Nature of the experiment: qHTS for PTHR1 Agonists: Optimization Screen against the NCGC LOPAC library (AID 1347079).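 Note: GloSensor cAMP luminescence in HEK-293 GP2 cells expressing human PTHR1 with IBMX; 0% is about no effect.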 The essentials: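 HEK-293 GP2 cells, PTHR1 + GloSensor cAMP; 3000 cells/well, o/n. Luciferin + IBMX 0.5mM each (stock), 1 hr 37C. Cpd titration, 1 hr 37C. Lum after 15 min RT. Ctrl M-PTH(1-15) top 10uM.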
Sequence of Parathyroid hormone/parathyroid hormone-related peptide receptor (Homo sapiens) (Q03431 whole entry, looked up): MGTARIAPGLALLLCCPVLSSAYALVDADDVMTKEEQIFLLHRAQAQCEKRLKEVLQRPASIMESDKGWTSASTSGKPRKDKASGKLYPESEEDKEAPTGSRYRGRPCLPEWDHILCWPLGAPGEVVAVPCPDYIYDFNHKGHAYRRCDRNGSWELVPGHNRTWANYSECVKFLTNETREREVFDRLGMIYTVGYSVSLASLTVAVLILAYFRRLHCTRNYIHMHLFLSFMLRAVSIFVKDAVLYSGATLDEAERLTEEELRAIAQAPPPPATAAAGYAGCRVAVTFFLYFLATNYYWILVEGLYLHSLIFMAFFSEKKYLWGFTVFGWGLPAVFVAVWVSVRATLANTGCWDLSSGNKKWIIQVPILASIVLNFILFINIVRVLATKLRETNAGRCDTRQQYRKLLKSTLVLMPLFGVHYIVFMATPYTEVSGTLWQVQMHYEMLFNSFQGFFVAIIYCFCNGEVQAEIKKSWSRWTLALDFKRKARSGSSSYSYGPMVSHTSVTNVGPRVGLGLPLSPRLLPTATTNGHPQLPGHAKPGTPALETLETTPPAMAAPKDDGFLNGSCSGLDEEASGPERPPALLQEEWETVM

The nature of experiment [6]: qHTS of pediatric cancer cell lines to identify multiple opportunities for drug repurposing: Primary screen for TC32 cells (AID 1347089). Note: % is set by controls: 0 for no effect and ±100 for the full control effect; nearly all actives have a fitted effect of over 60% in size. The essentials: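 Measured quantity: luminescence from CellTiter-Glo, reflecting metabolically active TC32 cells following 48 h of compound. Curves came straight from multi-point titrations, with 8 or 11 points in primary and 11 in confirmatory screening.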

Experiment [7] in a line: qHTS of pediatric cancer cell lines to identify multiple opportunities for drug repurposing: Primary screen for DAOY cells (AID 1347090).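 Note: series mostly up to about 46 µM; plate controls were DMSO for no effect and bortezomib for full effect; nearly all actives have a fitted effect of over 55% in size.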 In a few lines:
(§1)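 Cell viability, CellTiter-Glo luminescence; 500-1,000 cells/well, 8- or 11-point titration, 48 h compound exposure at 37 degrees C, 5% CO2. Controls: DMSO neutral, bortezomib 2.3 µM final as positive.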

Experiment [8] in a line: qHTS of pediatric cancer cell lines to identify multiple opportunities for drug repurposing: Primary screen for SJ-GBM2 cells (AID 1347091).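 Note: plate controls were DMSO neutral control for no effect and bortezomib for full effect.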 In a few lines: as §1
The nature of experiment [9]: qHTS of pediatric cancer cell lines to identify multiple opportunities for drug repurposing: Primary screen for BT-37 cells (AID 1347094).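 Note: series mostly up to about 57 µM; plate controls were DMSO for no effect and bortezomib for full effect.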 In a few lines: (§2)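 500-1,000 cells/well; 5 h pre-incubation 37 °C/5% CO2; compound pinned; 48 h; CellTiter-Glo, 15 min RT; luminescence. MIPE 11-pt from 0.78 nM, NPC 8-pt from 0.59 nM final. Bortezomib 2.3 µM final as positive control.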

Experiment [10] can be described thus: qHTS of pediatric cancer cell lines to identify multiple opportunities for drug repurposing: Primary screen for NB-EBc1 cells (AID 1347095).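 Note: plate controls were DMSO neutral control for no effect and bortezomib for full effect.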 In a few lines:
as §2

Experiment [11] in a line: qHTS of pediatric cancer cell lines to identify multiple opportunities for drug repurposing: Primary screen for U-2 OS cells (AID 1347096).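 Note: plate controls were DMSO wells for no effect and bortezomib positive control wells for full effect; nearly all actives have a fitted effect of over 50% in size.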 In a few lines:
(§3)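 Cells (500-1,000/well) rested 5 h, then received compounds for 48 h; metabolically active cells were measured by CellTiter-Glo luminescence. Final concentrations spanned up to 46 µM (MIPE, 11-point) or 0.59 nM-46 µM (NPC, 8-point) in primary screens, 11-point in follow-ups.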

The nature of experiment [12]: qHTS of pediatric cancer cell lines to identify multiple opportunities for drug repurposing: Primary screen for Saos-2 cells (AID 1347097). Note: % is set by controls: 0 for no effect and ±100 for the full control effect; nearly all actives have a fitted effect of over 40% in size. The essentials:
as §2

The nature of experiment [13]: qHTS of pediatric cancer cell lines to identify multiple opportunities for drug repurposing: Primary screen for SK-N-SH cells (AID 1347098). Note: % is set by controls: 0 for no effect and ±100 for the full control effect; nearly all actives have a fitted effect of over 65% in size. In a few lines: as §3
Experiment [14] is described as follows: qHTS of pediatric cancer cell lines to identify multiple opportunities for drug repurposing: Primary screen for NB1643 cells (AID 1347099).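 Note: plate controls were DMSO neutral control for no effect and bortezomib positive control for full effect; nearly all actives have a fitted effect of over 50% in size.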 In a few lines:
as §2

Experiment [15] can be described thus: qHTS of pediatric cancer cell lines to identify multiple opportunities for drug repurposing: Primary screen for LAN-5 cells (AID 1347100).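 Note: plate controls were DMSO neutral control for no effect and bortezomib positive control for full effect.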 The essentials: as §3
In experiment [16] the target is T1, Tyrosine-protein phosphatase non-receptor type substrate 1 (Homo sapiens) + Leukocyte surface antigen CD47 (Homo sapiens) (UniProt P78324+Q08722). Kind of experiment: CD47-SIRPalpha protein protein interaction - LANCE assay qHTS validation (AID 1347057; active = well fitted curve in the direction sought with a large enough effect in the signal ratio, with a control signal flat, not every such curve was filed as active; the % refers to the signal ratio; note: series mostly up to about 38 µM; 0% is about no effect). The essentials: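 Inhibition of soluble CD47/SIRPalpha ectodomain association by titrated compounds, measured as 665/615 nm time-resolved FRET ratio after sequential 30 min room-temperature incubations.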
T1 sequence (P78324 whole entry, looked up, the tested form may be a part): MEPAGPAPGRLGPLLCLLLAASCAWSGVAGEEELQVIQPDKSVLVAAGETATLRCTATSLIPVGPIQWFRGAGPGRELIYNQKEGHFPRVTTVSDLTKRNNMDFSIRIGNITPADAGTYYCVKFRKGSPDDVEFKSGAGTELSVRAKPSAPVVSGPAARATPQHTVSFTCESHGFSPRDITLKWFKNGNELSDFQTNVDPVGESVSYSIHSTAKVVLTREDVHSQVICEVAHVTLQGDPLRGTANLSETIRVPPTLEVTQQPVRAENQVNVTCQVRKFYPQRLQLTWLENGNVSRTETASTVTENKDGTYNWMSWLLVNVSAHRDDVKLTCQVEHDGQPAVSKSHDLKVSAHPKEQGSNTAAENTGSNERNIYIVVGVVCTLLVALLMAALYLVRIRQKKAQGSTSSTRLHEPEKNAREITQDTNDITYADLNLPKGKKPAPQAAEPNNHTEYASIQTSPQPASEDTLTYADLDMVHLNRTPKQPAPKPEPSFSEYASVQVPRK
T1 sequence (Q08722 whole entry, looked up, the tested form may be a part): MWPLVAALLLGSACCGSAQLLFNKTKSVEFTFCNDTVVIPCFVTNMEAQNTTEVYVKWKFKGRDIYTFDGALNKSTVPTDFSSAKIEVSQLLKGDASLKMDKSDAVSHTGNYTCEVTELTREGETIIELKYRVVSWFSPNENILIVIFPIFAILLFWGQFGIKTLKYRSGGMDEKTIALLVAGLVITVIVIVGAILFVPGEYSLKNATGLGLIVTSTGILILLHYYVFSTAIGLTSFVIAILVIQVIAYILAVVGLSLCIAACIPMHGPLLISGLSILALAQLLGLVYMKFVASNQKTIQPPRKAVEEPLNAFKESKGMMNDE
Background: TR-FRET usually uses a lanthanide donor and a delayed reading to cut background.

A short description of experiment [17]: qHTS of pediatric cancer cell lines to identify multiple opportunities for drug repurposing: Primary screen for A673 cells (AID 1347092). For activity change, negative = cytotoxic: % is set by controls: 0 for no effect and ±100 for the full control effect. Note: nearly all actives have a fitted effect of over 45% in size. Note: potency is the fitted concentration of half-maximal effect. The essentials: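 Cells are plated, rested 5 h, dosed by pintool, incubated 48 h, then lysed with CellTiter-Glo and read by luminescence. DMSO is the neutral control; bortezomib at 2.3 uM final is the positive control.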

Experiment [18] can be described thus: qHTS of pediatric cancer cell lines to identify multiple opportunities for drug repurposing: Primary screen for SK-N-MC cells (AID 1347093).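 Note: series mostly up to about 46 µM; plate controls were DMSO neutral control for no effect and bortezomib for full effect.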 In a few lines:
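Metabolically active cells were quantified by ATP-dependent luminescence (CellTiter-Glo, 15 min at room temperature) following 48 h treatment. Cells had been plated at 500-1,000 per well and settled for 5 h beforehand.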

Experiment [19] deals with T1, Tyrosine-protein phosphatase non-receptor type substrate 1 (Homo sapiens) + Leukocyte surface antigen CD47 (Homo sapiens). Kind of experiment: CD47-SIRPalpha protein protein interaction - Alpha assay qHTS validation (AID 1347059).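 Note: bead proximity luminescence from CD47 binding SIRPalpha after compound preincubation with SIRPalpha; % is set by controls: 0 for no effect and ±100 for the full control effect.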 In a few lines: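 AlphaScreen signal between CD47-His (12.5 nM) and biotin-SIRPalpha (25 nM) soluble extracellular domains, bead-captured via Ni-NTA and streptavidin. Compounds, in 7-point titrations, met SIRPalpha 30 min before CD47; PBS pH 7.4 with 0.05% IGEPAL.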

Unmarked numbers belong to inactive results. Records with an inconclusive call do not appear. Calls of active or inactive are those of the source. Unless noted, calls come from the whole dose curve; as a rule, active = well fitted curve in the direction sought with a large enough effect; inconclusive = small, poorly fitted or top-dose-only effect, or another doubt; inactive = no such curve, though single readings can be large; an effect the other way counts as inactive or inconclusive.

For the molecule `NC1CCN(c2cccc(Cl)n2)CC1`, the Potency result in experiment [1], in [3], in experiment [4], in [5], in [6] and in experiment [7] was “inactive” throughout. In addition, the Potency entry in experiment [8], in experiment [9], in experiment [10], in experiment [11], in experiment [12] and in experiment [13] was “inactive” throughout. The Potency result in [14] and in [15] was “inactive” throughout. Further, the call in [2] was inactive.

On to `CCCCc1ncc(/C=C(\Cc2cccs2)C(=O)O)n1Cc1ccc(C(=O)O)cc1`, for which the Potency result in experiment [1], in [4], in experiment [7], in experiment [8], in [17] and in experiment [9] was “inactive” in each case. Besides, the Potency entry in experiment [10], in experiment [11], in [12], in experiment [13], in experiment [14] and in experiment [15] was “inactive” in each case. Besides, the result in [16] was inactive.

Consider `NC(N)=NCCC[C@H](N)C(=O)O`, for which the Potency result in experiment [1], in experiment [3], in experiment [4] and in experiment [5] was “inactive” each time. Besides, the activity change, negative = cytotoxic in [8] was 11.2% [at 4.84 µM]; in [17] it was 0.848% [at 4.84 µM]; in [18] it was -27.1% [at 4.84 µM]; in experiment [9], 4.21% [at 6.03 µM]; in [10], 12% [at 4.84 µM]; in experiment [11], 2.69% [at 4.84 µM]. The activity change, negative = cytotoxic is -0.158% [at 6 µM] in experiment [13], 7.96% [at 4.84 µM] in experiment [14] and 8.53% [at 4.84 µM] in experiment [15].

As to `CNC(=O)Oc1ccc2c(c1)[C@]1(C)CCN(C)[C@@H]1N2C`, the Potency result in experiment [1], in [3], in experiment [4], in experiment [5], in experiment [6] and in [7] was “inactive” each time. For the same molecule, the Potency entry in experiment [8], in experiment [17], in experiment [18], in [10], in experiment [11] and in [12] was “inactive” each time. Moreover, the Potency entry in experiment [13], in experiment [14] and in experiment [15] was “inactive” each time. Also, the molecule was called inactive in experiment [2] and in experiment [16].

With `CN(C)CCCN1c2ccccc2CCc2ccccc21`, the Potency in experiment [1] was 9.2 µM (active); in experiment [3], 16.5 µM (active). Further, the molecule was called inactive in experiment [2] and in [16]. Moreover, the Potency result in [4], in [5], in [6], in experiment [7], in [8] and in [9] was “inactive” throughout. For the same molecule, the Potency result in experiment [10], in [11], in [12], in experiment [13], in experiment [14] and in experiment [15] was “inactive” each time.

On to `NC1[C@H]2CN(c3nc4c(cc3F)c(=O)c(C(=O)O)cn4-c3ccc(F)cc3F)C[C@@H]12` (some centres undefined), for which the Potency entry in experiment [1], in experiment [4], in experiment [8], in experiment [18], in experiment [10] and in experiment [11] was “inactive” throughout. Moreover, in experiment [12], the Potency entry is “inactive”. The outcome in experiment [16] was inactive. For the same molecule, the Potency in experiment [17] is 13.3 µM (active).

In the case of `OCc1cc(C(O)CNCCCCCCOCCCCc2ccccc2)ccc1O` (centres undefined), the Potency entry in experiment [1], in experiment [3], in experiment [4], in [5], in experiment [6] and in experiment [11] was “inactive” in each case. Also, the Potency result in [12], in experiment [14] and in experiment [15] was “inactive” each time. The result in experiment [2], in experiment [16] and in experiment [19] was inactive.

For `CC(C)(C(=O)O)c1ccc(C(O)CCCN2CCC(C(O)(c3ccccc3)c3ccccc3)CC2)cc1` (centres undefined), the Potency result in [1], in experiment [4], in [5], in experiment [6], in experiment [7] and in experiment [8] was “inactive” in each case. The Potency entry in [17], in experiment [9], in [10], in experiment [11], in [12] and in [13] was “inactive” in each case. In addition, the Potency entry in experiment [14] and in [15] was “inactive” each time.
